Compound activity from PubChem.
In the library only some 2.4% were active in any assay of this set; here they are far more common.
BRCT PPI green: qHTS Assay for Inhibitors of BRCT-Phosphoprotein Interaction (Green Fluorophore) | AID 875, 2007 | BRCA1 BRCT-phosphopeptide binding, green fluorescence polarization | 75,000 tested, 0.05% active | Potency, µM (doses to about 76.9 µM), for the others: top-dose activity change, negative = inhibition, most hits filed as inhibitors;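 further: potency means the concentration at half of the fitted maximal effect; plate controls were peptide without protein for full effect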
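Fluorescence polarization: His-tagged BRCT (~35 kDa BRCA1 C-terminus, 250 nM) bound to 100 nM fluorescein-labeled phosphorylated 10-aa BACH1 peptide, pH 7.3 phosphate buffer with DTT and Tween 20. Compounds incubated 12 min at room temperature; inhibition read as lowered polarization.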
BRCT PPI red: qHTS Assay for Inhibitors of BRCT-Phosphoprotein Interaction (Red Fluorophore) | Breast cancer type 1 susceptibility protein (Homo sapiens), P38398 | BRCT-phosphopeptide binding, red fluorescence polarization | Potency, µM (series often up to 76.9 µM), for inactives: at the top dose activity change, negative = inhibition, usual class: inhibitors | 75,000 tested, 0.03% active | AID 892, 2007; further: on the % scale 0 is the no-effect control and ±100 the full control effect
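Fluorescence polarization: 100 nM His-tagged BRCA1 BRCT with 100 nM TAMRA-labelled phospho-BACH1 decapeptide, phosphate buffer pH 7.3 with 150 mM NaCl, DTT, 0.01% Tween 20; 12 min RT. Binding inhibition seen as FP decrease.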
YjeE inh: qHTS Assay for Inhibitors of YjeE; 71,000 tested, 0.05% active; purified YjeE enzyme, qHTS inhibition assay; tRNA threonylcarbamoyladenosine biosynthesis protein TsaE (Escherichia coli (strain …; Potency, µM
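Fluorescence polarization of a BODIPY Texas Red–ADP probe (2 uM) bound to purified YjeE (10 uM) was read after 15 min room-temperature incubation with compounds. Loss of polarization marks inhibitors; ADP serves as titrated control.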
Pol III holo inh: qHTS Assay for Inhibitors of DNA Polymerase III Holoenzyme System | reconstituted DNA polymerase III holoenzyme replication, biochemical | Potency, µM (titrated, usually from 57.1 µM), for inactives: at the highest dose activity change, negative = inhibition | 71,000 tested, 0.25% active; further: potency means the concentration at half of the fitted maximal effect; on the % scale 0 is the no-effect control and ±100 the full control effect
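Reconstituted *E. coli* holoenzyme (0.35 nM Pol III, 1 nM beta, 154 nM SSB, 2 nM primase) was preincubated with compound for 15 min at RT. Synthesis on 1.4 nM ssM13Gori ran 35 min, then was stopped with PicoGreen/EDTA and read as dsDNA fluorescence.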
Hsp90 Hop PPI: qHTS Assay for Disrupters of an Hsp90 Co-Chaperone Interaction; Hsp90 C-terminal peptide / TPR2A (Hop) interaction, human; AlphaScreen TPR2A-His6 binding biotin-Hsp90 C-terminal peptide; Potency, µM (titrated, usually from 57 µM), for the others: at the top dose activity change, negative = inhibition; 71,000 tested, 0.44% active; AID 595, 2007; active means well fitted curve in either direction with a large enough effect; inconclusive means small, poorly fitted or top-dose-only effect, or another doubt; further: potency means the concentration at half of the fitted maximal effect; on the % scale 0 is the no-effect control and ±100 the full control effect
Tau fil binding: qHTS Assay for Tau Filament Binding | Microtubule-associated protein tau (Homo sapiens), P10636 | recombinant tau filaments, thioflavin S fluorescence, 15 h; filaments grown with octadecylsulfate alongside compound | Potency, µM (titrated, usually from 57.1 µM), for the others: top-dose activity change, negative = inhibition | 71,000 tested, 2% active | AID 596, 2007;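 further: potency means the concentration at half of the fitted maximal effect; on the % scale 0 is the no-effect control and ±100 the full control effect; actives lower thioflavin S fluorescence by blocking filaments or displacing dye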
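Read-out: ThS fluorescence, 450 nm excitation/510 nm emission; lower signal marks blocked filament formation or displaced dye. Tau at 1 uM with 30 uM ODS, 10 uM ThS, 5 mM DTT, 100 mM NaCl, 10 mM HEPES pH 7.4; 15 h, 37 C.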
* marks the source's active call; other numbers are inactive results; i = inactive; ? = inconclusive; nt = no result shown; ! = not active in a repeat; [ ] = another dose, or the depositor's remark. Unless noted, the call rests on the fitted dose curve; in most records, active means well fitted curve in the direction sought with a large enough effect; inconclusive means small, poorly fitted or top-dose-only effect, or another doubt; inactive means no such curve, though single readings can be large; an effect the other way counts as inactive or inconclusive.

SMILES	BRCT PPI green	BRCT PPI red	YjeE inh	Pol III holo inh	Hsp90 Hop PPI	Tau fil binding
CCOc1ccc(N2C(=O)CC(N3CCN(c4ccccc4F)CC3)C2=O)cc1 (stereo unspecified)	-1%	0%	i	-3%	-5%	8%
COc1ccc2c(c1)c(=O)oc1cc(OCC(=O)NC3CC3)ccc12	-2%	-1%	i	16µM*	-2%	2%
Cc1cc(N2CCN(c3nc(N4CCOCC4)nc4ccccc34)CC2)c2ccccc2n1	-1%	0%	i	-21%	-7%	-8%
CN(CCc1ccccn1)c1ccc2c(c1)Cc1ccccc1-2	-2%[15.4 µM]	-1%[15.4 µM]	i	-5%[11.4 µM]	-7%[11 µM]	?
O=C1[C@H]2[C@H]3[C@H](O)[C@H](O)C/C(=N/OC[C@@H](O)COCc4ccco4)[C@H]3CC[C@@H]2C(=O)N1C1CCCCC1	-4%[15.4 µM]	2%[15.4 µM]	nt	nt	nt	nt
Cc1cccc(-n2c(=O)[nH]c3c(C(N)=O)nc(C(C)C)nc32)c1	2%	-1%	i	-5%	-3%	16µM*
COc1ccc(OC)c(Nc2nc(-c3cccs3)cs2)c1	-1%	1%	i	-1%	-13%	16µM*
O=c1c(O)c(-c2ccc(O)cc2)oc2cc(O)cc(O)c12	4%	-2%	i	-11%	-6%	32µM*!
O=c1c(-c2ccc(F)c(F)c2)nc2cncnc2n1Cc1ccc(F)cc1	-1%	-2%	i	-6%	-12%	16µM*
NC(=O)c1cc(-c2ccccc2)sc1NC(=O)Cc1ccc(S(=O)(=O)N2CCOCC2)s1	0%	0%	i	0%	-14%	7.9µM*
COc1ccccc1N1CSC2=C(C#N)C(c3ccc(SC)cc3)CC(=O)N2C1 (stereo unspecified)	-1%	0%	i	-4%	-6%[2.3 µM]	25µM*
Cc1ccc(NC(=O)Nc2cccs2)cc1	0%	-2%	nt	nt	nt	nt
O=C1C=C[C@@H](O)[C@H]2[C@@H]3C(=O)N(Cc4ccccc4)C(=O)[C@@H]3CC[C@H]12	-2%[15.4 µM]	1%[15.4 µM]	nt	nt	nt	nt
Nc1nc(CC(=O)O)cs1	0%	1%	i	-5%	1%	-2%
CC(=O)CC(=O)Nc1ccccc1	-1%	-1%	i	-4%	3%	1%
CCCC(=O)Nc1ncnc2c1ncn2C1OC2COP(=O)(O)OC2C1OC(=O)CCC (stereo unspecified)	1%[3.08 µM]	0%	nt	nt	nt	nt
O=c1c(O)c(-c2ccc(O)c(O)c2)oc2cc(O)ccc12	-1%	-2%	i	0.79µM*	5%	?
COc1cccc(NC(=O)CSc2nnc(-c3cc(-c4ccccn4)nc4ccccc34)o2)c1	5%	-1%	i	-1%	-8%	25µM*
Cc1nnc2n(-c3ccc(Cl)cc3)c(=O)c3c4c(sc3n12)CN(C)CC4	-1%	0%	nt	nt	nt	nt
CCc1ccc2nc(NC3=NCN(CCCN4CCOCC4)CN3)nc(C)c2c1	0%	-1%	i	-2%	-3%	28%
O=C1c2cc([N+](=O)[O-])ccc2-c2ccc3c4ccc5c6c(ccc(c7ccc1c2c73)c64)C(=O)c1cc([N+](=O)[O-])ccc1-5	-4%[15.4 µM]	-7%[15.4 µM]	i	4µM*	?	1.6µM*
CCOC(=O)c1cc(-c2ccco2)nc2c1c(C)nn2-c1ccccc1	-1%	-1%	i	-7%	3%	10µM*
Cc1nn(-c2ccccc2)c(C)c1C(=O)OCC(=O)NCc1ccco1	0%	-1%	i	?	-2%	3%
CCOC(=O)CCS(=O)(=O)c1nc(-c2ccccc2)cc(C(F)(F)F)n1	1%	-1%	i	-6%	-1%	?
CN(C(=O)c1ccc2c(=O)n3c(nc2c1)CCCCC3)c1ccccc1	-1%	2%	i	1%	0%	0%
SMILES	BRCT PPI green	BRCT PPI red	YjeE inh	Pol III holo inh	Hsp90 Hop PPI	Tau fil binding
O=c1cc(-c2c(F)c(F)c(F)c(F)c2F)oc2c(F)c(F)c(F)c(F)c12	-2%	-1%	i	-5%	-3%	16µM*
COc1cccc2c1C(=O)c1c(O)c3c(c(O)c1C2=O)C[C@](O)(C(=O)CO)C[C@H]3O[C@@H]1C[C@H](N)[C@H](O)[C@H](C)O1	12%[34.4 µM]	?	i	0.79µM*	-10%[26 µM]	5µM*
COc1cc(OC)c(C2N(c3ccc(Cl)cc3)C(=O)C3CCCN32)cc1OC (stereo unspecified)	-1%	0%	i	4%	-5%	20µM*
O=C(Nc1ccc2c(c1)OCCO2)C1CCN(S(=O)(=O)c2cccs2)CC1	2%	0%	i	6%	5%	-2%
Cc1onc(-c2ccccc2Cl)c1C(=O)Nc1ccc(-n2nncc2-c2ccco2)cc1	-8%	1%	i	11%	-12%	?
CCN1C(=O)[C@H]2[C@H]3[C@H](O)[C@H](O)C/C(=N/NC(=O)OCc4ccc(OC)cc4)[C@H]3CC[C@@H]2C1=O	1%[15.4 µM]	0%[15.4 µM]	nt	nt	nt	nt
c1ccc(-c2cc(-c3nn4c(-c5ccco5)nnc4s3)c3ccccc3n2)cc1	0%	-2%	i	-5%	-12%	0.63µM*
COc1cc(O)c2c(=O)c(O)c(-c3ccc(O)c(O)c3)oc2c1	1%	2%	nt	nt	nt	nt
O=c1c(-c2cc(F)cc(F)c2)nc2cncnc2n1Cc1ccccc1Cl	0%	0%	i	-8%	-11%	?
C=CCn1c2ccccc2c2nnc(SCC(=O)NC(C(=O)OC)C(C)C)nc21 (stereo unspecified)	-2%	1%	i	-9%	-2%	8%
Cc1ccc(-c2noc(CN(C(=O)CCCN3C(=O)c4ccccc4C3=O)C(C)C)n2)cc1	-6%	0%	i	0%	1%	16µM*
CC(=O)c1cccc(NC(=O)Nc2cc3sccc3n2C)c1	-2%	-4%	i	-6%	-21%	3.2µM*
CCN(CC)c1cccc(O)c1	0%	-1%	i	-2%	-4%	-5%
COc1ccc2c3c(cccc13)NN=C2C	-7%	-5%	i	32µM*	-19%	16µM*
